Data taken from PubChem BioAssay (NCATS).
Records with an inconclusive call do not appear. The source made the active and inactive calls. The call rests on the fitted dose curve; in most records, active means well fitted curve in the direction sought with a large enough effect; inconclusive means small, poorly fitted or top-dose-only effect, or another doubt; inactive means no such curve, though single readings can be large; an effect the other way counts as inactive or inconclusive.

Key:
NIH3T3 [1] = test: Cytotoxic Profiling of Annotated Libraries Using Quantitative High-Throughput Screening (AID 1296008); conditions: Five cell lines viability, CellTiter-Glo ATP luminescence, 48-72 h; hits give low values; further: nearly all actives have a fitted effect of over 60% in size
How it was run: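 Cytotoxicity was measured as CellTiter-Glo ATP luminescence, read after 10 min at room temperature. Compound treatment of the cells lasted 48 or 72 hr at 37 degrees Celsius in a qHTS format.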

HACAT = test: qHTS assay to identify novel small-molecules to repurpose for Merkel cell carcinoma treatment (AID 1296009); conditions: MCC and control cell lines, CellTiter-Glo viability, 72 h; at 44.8 µM (top of the series) unless noted; further: nearly all actives have a fitted effect of over 60% in size
How it was run: (§1)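 After compound transfer in DMSO, plates were kept 72 hr at 37 degree celsius. Luminescent ATP signal from CellTiter-Glo served as viability measure, normalized against DMSO and no-cell controls.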

MCC-13 = test: as above; conditions: MCC and control cell lines, CellTiter-Glo viability, 72 h; series mostly up to 46 µM
How it was run: as §1

MCC-26 = test: as above; conditions: MCC and control cell lines, CellTiter-Glo viability, 72 h; series mostly up to 46 µM
How it was run: as §1

MKL-1 = test: as above; conditions: MCC and control cell lines, CellTiter-Glo viability, 72 h; series mostly up to 46 µM
How it was run: as §1

MKL-2 = test: as above; conditions: MCC and control cell lines, CellTiter-Glo viability, 72 h; series mostly up to 46 µM
How it was run: as §1

NIH3T3 [2] = test: as above; conditions: MCC and control cell lines, CellTiter-Glo viability, 72 h; at 44.8 µM (top of the series) unless noted
How it was run: as §1

UISO = test: as above; conditions: MCC and control cell lines, CellTiter-Glo viability, 72 h; series mostly up to 46 µM
How it was run: as §1

WaGa = test: as above; conditions: MCC and control cell lines, CellTiter-Glo viability, 72 h; series mostly up to 46 µM
How it was run: as §1

C33A = test: Primary qHTS to identify gynecologic anti-cancer compounds using libraries of approved drugs and bioactive compounds (AID 1345084); conditions: Gynecologic cancer cell panel viability, ATPlite luminescence, 48 h; series mostly up to 57.5 µM; further: nearly all actives have a fitted effect of over 55% in size
How it was run: (§2)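 Cytotoxicity screen measuring ATP content by luciferase luminescence. Each compound is applied at five concentrations for 48 h at 37 C with 5% CO2.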

CAOV3 = test: as above; conditions: Gynecologic cancer cell panel viability, ATPlite luminescence, 48 h; series mostly up to 57.5 µM
How it was run: as §2

CASKI = test: as above; conditions: Gynecologic cancer cell panel viability, ATPlite luminescence, 48 h; series mostly up to 57.5 µM
How it was run: as §2

Es-2 = test: as above; conditions: Gynecologic cancer cell panel viability, ATPlite luminescence, 48 h; series mostly up to 57.5 µM
How it was run: as §2

HeLa = test: as above; conditions: Gynecologic cancer cell panel viability, ATPlite luminescence, 48 h; series mostly up to 57.5 µM
How it was run: as §2

Hek293T [3] = test: as above; conditions: Gynecologic cancer cell panel viability, ATPlite luminescence, 48 h, control line for the selectivity index; series mostly up to 57.5 µM
How it was run: as §2

JEG-3 = test: as above; conditions: Gynecologic cancer cell panel viability, ATPlite luminescence, 48 h; series mostly up to 57.5 µM
How it was run: as §2

OV90 = test: as above; conditions: Gynecologic cancer cell panel viability, ATPlite luminescence, 48 h; series mostly up to 57.5 µM
How it was run: as §2

PA-1 = test: as above; conditions: Gynecologic cancer cell panel viability, ATPlite luminescence, 48 h; series mostly up to 57.5 µM
How it was run: as §2

SKOV3 = test: as above; conditions: Gynecologic cancer cell panel viability, ATPlite luminescence, 48 h; series mostly up to 57.5 µM
How it was run: as §2

HEK293T [4] = test: qHTS assay to identify novel small-molecules to repurpose for Merkel cell carcinoma treatment (AID 1296009); conditions: MCC and control cell lines, CellTiter-Glo viability, 72 h; at 44.8 µM (top of the series) unless noted; further: nearly all actives have a fitted effect of over 60% in size
How it was run: as §1
On the % scale 0 is the no-effect control and ±100 the full control effect.

Cc1c(C(=O)NCCO)[n+](=O)c2ccccc2n1[O-]
inactive: outcome (NIH3T3 [1]) | outcome (HACAT) | outcome (MCC-13) | outcome (MCC-26) | outcome (MKL-1) | outcome (MKL-2) | outcome (NIH3T3 [2]) | outcome (UISO) | outcome (WaGa) | outcome (C33A) | outcome (CAOV3) | outcome (CASKI) | outcome (Es-2) | outcome (HeLa) | outcome (Hek293T [3]) | outcome (JEG-3) | Potency (OV90) | outcome (PA-1) | outcome (SKOV3)

Cc1cccc(C(=O)O)c1O
inactive: outcome (NIH3T3 [1]) | outcome (HACAT) | outcome (MCC-13) | outcome (MCC-26) | outcome (MKL-1) | outcome (MKL-2) | outcome (NIH3T3 [2]) | outcome (UISO) | outcome (WaGa) | outcome (C33A) | outcome (CAOV3) | outcome (CASKI) | outcome (JEG-3) | Potency (OV90) | outcome (PA-1) | outcome (SKOV3)

CC(N)CCCC(C)(C)O (configuration not stated)
inactive: outcome (NIH3T3 [1]) | outcome (HACAT) | outcome (MCC-13) | outcome (MCC-26) | outcome (MKL-1) | outcome (MKL-2) | outcome (NIH3T3 [2]) | outcome (UISO) | outcome (WaGa) | outcome (C33A) | outcome (CAOV3) | outcome (CASKI) | outcome (Es-2) | outcome (HeLa) | outcome (Hek293T [3]) | outcome (JEG-3) | Potency (OV90) | outcome (PA-1) | outcome (SKOV3)

O=C(O)c1ccc[n+]([O-])c1
inactive: outcome (NIH3T3 [1]) | outcome (HACAT) | outcome (MCC-13) | outcome (MCC-26) | outcome (MKL-1) | outcome (MKL-2) | outcome (NIH3T3 [2]) | outcome (UISO) | outcome (WaGa) | outcome (C33A) | outcome (CAOV3) | outcome (CASKI) | outcome (Es-2) | outcome (HeLa) | outcome (Hek293T [3]) | outcome (JEG-3) | Potency (OV90) | outcome (PA-1) | outcome (SKOV3)

Cc1c(NC(=O)c2cccnc2)c(=O)n(-c2ccccc2)n1C
inactive: outcome (NIH3T3 [1]) | outcome (HACAT) | outcome (MCC-13) | outcome (MCC-26) | outcome (MKL-1) | outcome (MKL-2) | outcome (NIH3T3 [2]) | outcome (UISO) | outcome (WaGa) | outcome (C33A) | outcome (CAOV3) | outcome (CASKI) | outcome (Es-2) | outcome (HeLa) | outcome (Hek293T [3]) | outcome (JEG-3) | Potency (OV90) | outcome (PA-1)

CC(=O)OCC(=O)[C@@]1(O)CC[C@H]2[C@@H]3CCC4=CC(=O)C=C[C@]4(C)[C@@]3(F)[C@@H](O)C[C@@]21C
inactive: max response (NIH3T3 [1]) 0.516% | outcome (HACAT) | outcome (HEK293T [4]) | outcome (MCC-13) | outcome (MKL-1) | outcome (MKL-2) | outcome (UISO) | outcome (WaGa) | outcome (C33A) | outcome (CASKI) | outcome (Es-2) | outcome (HeLa) | outcome (Hek293T [3]) | outcome (JEG-3) | Potency (OV90) | outcome (PA-1)

CC1(C)S[C@@H]2[C@H](N=CN3CCCCCC3)C(=O)N2[C@H]1C(=O)O
inactive: outcome (NIH3T3 [1]) | outcome (HACAT) | outcome (MCC-13) | outcome (MCC-26) | outcome (MKL-1) | outcome (MKL-2) | outcome (NIH3T3 [2]) | outcome (UISO) | outcome (WaGa) | outcome (C33A) | outcome (CAOV3) | outcome (CASKI) | outcome (Es-2) | outcome (HeLa) | outcome (Hek293T [3]) | outcome (JEG-3) | Potency (OV90) | outcome (PA-1) | outcome (SKOV3)

CCC(C)(CN(C)C)OC(=O)c1ccccc1 (configuration not stated)
inactive: max response (NIH3T3 [1]) -14.8% | outcome (HACAT) | outcome (HEK293T [4]) | outcome (MCC-13) | outcome (MKL-1) | outcome (MKL-2) | outcome (UISO) | outcome (WaGa) | outcome (C33A) | outcome (CASKI) | outcome (Es-2) | outcome (HeLa) | outcome (Hek293T [3]) | outcome (JEG-3) | Potency (OV90) | outcome (PA-1) | outcome (SKOV3)

CC(=O)N[C@H]1[C@H]([C@H](O)[C@H](O)CO)OC(C(=O)O)=C[C@@H]1N=C(N)N
inactive: outcome (NIH3T3 [1]) | outcome (HACAT) | outcome (MCC-13) | outcome (MCC-26) | outcome (MKL-1) | outcome (MKL-2) | outcome (NIH3T3 [2]) | outcome (UISO) | outcome (WaGa) | outcome (C33A) | outcome (CAOV3) | outcome (CASKI) | outcome (Es-2) | outcome (HeLa) | outcome (Hek293T [3]) | outcome (JEG-3) | Potency (OV90) | outcome (PA-1) | outcome (SKOV3)

CC1CC(OC(=O)c2ccccc2O)CC(C)(C)C1 (configuration not stated)
inactive: max response (NIH3T3 [1]) -4.04% | outcome (HACAT) | outcome (HEK293T [4]) | outcome (MCC-13) | outcome (MCC-26) | outcome (MKL-1) | outcome (UISO) | outcome (WaGa) | outcome (C33A) | outcome (CAOV3) | outcome (CASKI) | outcome (Es-2) | outcome (HeLa) | outcome (Hek293T [3]) | outcome (JEG-3) | Potency (OV90) | outcome (PA-1) | outcome (SKOV3)

NC(=O)NC1NC(=O)NC1=O (configuration not stated)
inactive: outcome (NIH3T3 [1]) | outcome (HACAT) | outcome (MCC-13) | outcome (MCC-26) | outcome (MKL-1) | outcome (MKL-2) | outcome (NIH3T3 [2]) | outcome (UISO) | outcome (WaGa) | outcome (C33A) | outcome (CAOV3) | outcome (CASKI) | outcome (Es-2) | outcome (HeLa) | outcome (Hek293T [3]) | outcome (JEG-3) | Potency (OV90) | outcome (PA-1) | outcome (SKOV3)

CCCCCOC(=O)Nc1nc(=O)n([C@@H]2O[C@H](C)[C@@H](O)[C@H]2O)cc1F
inactive: max response (NIH3T3 [1]) 3.66% | outcome (HACAT) | outcome (HEK293T [4]) | outcome (MCC-13) | outcome (MCC-26) | outcome (MKL-1) | outcome (MKL-2) | outcome (UISO) | outcome (WaGa) | outcome (C33A) | outcome (CAOV3) | outcome (CASKI) | outcome (Es-2) | outcome (HeLa) | outcome (Hek293T [3]) | outcome (JEG-3) | Potency (OV90) | outcome (PA-1)

C[n+]1ccccc1/C=N/O
inactive: outcome (NIH3T3 [1]) | outcome (HACAT) | outcome (MCC-13) | outcome (MCC-26) | outcome (MKL-1) | outcome (MKL-2) | outcome (NIH3T3 [2]) | outcome (UISO) | outcome (WaGa) | outcome (C33A) | outcome (CAOV3) | outcome (CASKI) | outcome (Es-2) | outcome (HeLa) | outcome (Hek293T [3]) | outcome (JEG-3) | Potency (OV90) | outcome (SKOV3)

COc1ccc(NS(=O)(=O)c2ccc(N)cc2)nn1
inactive: max response (NIH3T3 [1]) -9.1% | outcome (HACAT) | outcome (HEK293T [4]) | outcome (MCC-13) | outcome (MCC-26) | outcome (MKL-1) | outcome (MKL-2) | outcome (UISO) | outcome (WaGa) | outcome (C33A) | outcome (CAOV3) | outcome (CASKI) | outcome (Es-2) | outcome (HeLa) | outcome (Hek293T [3]) | outcome (JEG-3) | outcome (PA-1) | outcome (SKOV3)

NS(=O)(=O)c1ccc(NC(=O)CCC(=O)O)cc1
inactive: outcome (NIH3T3 [1]) | outcome (HACAT) | outcome (MCC-13) | outcome (MCC-26) | outcome (MKL-1) | outcome (MKL-2) | outcome (NIH3T3 [2]) | outcome (UISO) | outcome (WaGa) | outcome (C33A) | outcome (CAOV3) | outcome (CASKI) | outcome (Es-2) | outcome (HeLa) | outcome (Hek293T [3]) | outcome (JEG-3) | Potency (OV90) | outcome (PA-1) | outcome (SKOV3)
